The structures appear in SMILES notation. The campaign covered roughly 330,000 compounds. About 1,900 (0.58%) were called active. About 4% were inconclusive and are not listed. These entries were drawn from the full list. Measured potencies and affinities stand elsewhere. A number with no mark means an inactive call. Cut-off read from the data, not from the text of the source: inconclusive = inhibition above about 70% without an active follow-up result; inactive = below that.

This experiment can be described thus: M. tuberculosis growth inhibition, HTS (AID 449762).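 Note: bacterial growth assessed after seven days of incubation.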 Particulars: M. tuberculosis H37Rv growth inhibition, 7H9 media; at 25 µM; stronger effect = higher value.
For orientation: inhibition means the relative decrease from the control value, in per cent. Turning to `CO/N=C/C(C#N)=C/c1ccc(OC)c(OC)c1`, the inhibition was 2.72%.

Regarding `CCCCn1c2ccccc2c2cc(CC(N)=O)ccc21`, the inhibition is 2.07%.

As to `COc1ccc(NC(=O)CCC(=O)OCc2ccc(C(=O)Oc3ccc(Cl)cc3)cc2)cc1`, the inhibition was -10.2%.

With `O=C(CCC(=O)OCc1ccc(Br)cc1)Nc1ccccc1`, the inhibition is -10.8%.

As for `O=C(CNC(=O)c1ccco1)NCC(=O)OCc1ccc(C(=O)Oc2ccc(Cl)cc2)cc1`, the inhibition was -2.15%.

Take `COc1ccc(C(=O)NCC(=O)NCC(=O)OCc2ccc(Cl)cc2)cc1`: the inhibition was 8.99%.

`O=C(CNC(=O)c1ccco1)OCc1ccc(C(=O)c2ccccc2)cc1`: the inhibition was 14.1%.

Take `COc1ccc(CCNC(=O)c2ccc(Cl)cc2)cc1`: the inhibition is 15.5%.

Take `O=C1CN(C(=O)CSc2ccc(-c3ccc(F)cc3)nn2)c2ccccc2N1`: the inhibition was -6.46%.

As for `Cc1ccnc(N=Cc2nc(-c3ccccc3Br)oc2O)c1`, the inhibition was 2.41%.

Consider `Cc1nc(CCNC(=O)c2cc(COc3ccc(F)cc3Cl)on2)sc1C`, for which the inhibition is 12.2%.

In the case of `COc1ccc(-c2nc3c(c(=O)[nH]c(=O)n3Cc3ccccc3)n2CCO)cc1`, the inhibition is -6.32%.

For `CCCOc1ccc(-c2nc3c(c(=O)[nH]c(=O)n3Cc3ccccc3)n2CCO)cc1OCC`, the inhibition is -0.79%.

`CC(C)c1nc2ccc(Br)cn2c1NC1CCCC1`: the inhibition is -4.28%.

For the molecule `CC(Sc1nnc(N)s1)C(=O)NNC(=O)c1cccc(Cl)c1` (stereo unspecified), the inhibition was 0.75%.

Consider `CC1(C)C=Cc2c(ccc3c2OC[C@@H](c2ccc(O)cc2O)C3)O1`, for which the inhibition was 4.54%.

Consider `CC1(C)C=Cc2c(ccc3c2OC[C@H](c2ccc(O)cc2O)C3)O1`, for which the inhibition is 9.89%.

On to `CC1Cc2ccccc2N1C(=S)NC1CCCC1` (stereo unspecified), for which the inhibition is -1.79%.

For the molecule `COc1cccc(C(=O)NC(=S)N2c3ccccc3CC2C)c1OC` (stereo unspecified), the inhibition was -5.31%.

As to `O=C(Nc1ccccc1N1CCCCC1)c1cccc(Cl)c1`, the inhibition is 8.39%.

In the case of `CCC(C)c1ccc(S(=O)(=O)N2CCN(CC(O)CN3CCOCC3)CC2)cc1` (stereo unspecified), the inhibition is -16.5%.

As for `CCCOc1ccc(-c2cn3ccccc3n2)cc1[N+](=O)[O-]`, the inhibition was 2.24%.

With `COc1ccc2c(c1)C(=O)/C(=C/C=C/c1ccccc1)CC2`, the inhibition was 6.15%.

As to `COc1ccc2c(c1)CC/C(=C/c1cc(OC)c(OC)c(OC)c1)C2=O`, the inhibition is 50%.

Take `CC1CCCN(CCCNC(=O)c2ccc(NC(=O)C3=CSCCO3)cc2)C1` (stereo unspecified): the inhibition was -0.6%.

For `O=C(Nc1ccc(C(=O)NCCCN2CCN(c3ccccc3)CC2)cc1)C1=CSCCO1`, the inhibition was 4.06%.

`CC(=O)Nc1ccc(NC(=O)CCCSc2nc3ccccc3s2)cc1`: the inhibition is 0.37%.

Turning to `COCC(C)n1c(-c2ccc3c(c2)NC(=O)CO3)csc1=Nc1ccc(OC(F)F)cc1` (stereo unspecified), the inhibition was 5.17%.

Take `COCCN=c1scc(-c2ccc3c(c2)NC(=O)CO3)n1/N=C(\C)c1ccc(O)cc1`: the inhibition was 6.92%.

With `CC(=O)N1CCN(S(=O)(=O)c2cccc(C(=O)NC3CCCC3)c2)CC1`, the inhibition was -8.08%.

As to `O=C(Nc1ccccc1C1CC1)c1cccs1`, the inhibition is -3.36%.

Take `CCc1cccc2c(C(=O)CN3C(=O)NC4(CCCCCC4)C3=O)c[nH]c12`: the inhibition is -3.22%.

On to `CN(Cc1cn(C)nc1-c1ccc(Oc2ccccc2)cc1)CC1COCCO1` (stereo unspecified), for which the inhibition is 8.39%.

For the molecule `O=C(NCc1cccnc1)c1ccc(Cl)c(Cl)c1`, the inhibition was 3.71%.

Take `O=C(CN1C(=O)/C(=C/c2ccccc2F)Sc2ccccc21)NCc1cccnc1`: the inhibition is 14.8%.

Turning to `CC(C)CCNC(=O)Cc1csc(-c2ccccc2)n1`, the inhibition is -12%.

Regarding `COc1ccc(CC(NC(C)=O)C(=O)NC2CCN(c3c4c(nc5ncnn35)CCC4)CC2)cc1` (stereo unspecified), the inhibition is -5.34%.

For the molecule `Cc1ccc(OCC(=O)NC(C)c2ccc(Cl)c(Cl)c2)c([N+](=O)[O-])n1` (stereo unspecified), the inhibition is -3.43%.

Regarding `CC(=O)NC(C)c1ccc(Cl)c(Cl)c1` (stereo unspecified), the inhibition was 7.59%.

Turning to `CCOC(=O)Cc1csc(NS(=O)(=O)Cc2ccccc2)n1`, the inhibition is -4.69%.

As for `Cc1ccc2cccc(OCC(=O)NCCC3=CCCCC3)c2n1`, the inhibition was 37.1%.

Consider `Cc1ccc(C(=O)N/C(=C\c2cccs2)C(=O)N2CCN(C)CC2)cc1C`, for which the inhibition is 0.74%.

For `CN1C(=O)[C@H]2[C@@H](/C=C/c3ccccc3)N3C(=O)CN(Cc4ccccn4)C(=O)[C@@]3(Cc3ccccc3)[C@H]2C1=O`, the inhibition is -6.69%.

As for `COc1ccc(-c2nc(C3CCCCC3)c3cc(OC)ccc3n2)cc1`, the inhibition was 8.29%.

Turning to `COc1ccc2nc(C3CCCCC3)nc(C3CCCCC3)c2c1`, the inhibition is 0.84%.

Regarding `O=C(NCCC1=CCCCC1)C1CCN(S(=O)(=O)c2ccccc2C(F)(F)F)CC1`, the inhibition was -3.46%.

As for `COCCOc1cc(NC(=O)c2ccccc2)c(Cl)cc1Cl`, the inhibition was 15%.

With `CC(=O)c1cnc2c(-c3ccc(Cl)cc3)cnn2c1C`, the inhibition was -5.22%.

As for `Nc1c(-c2ccc(Cl)cc2)cnc2c(-c3ccccc3)cnn12`, the inhibition was -2.52%.

`COc1ccccc1NC(=O)CSc1nc2ccccc2c(=O)n1C`: the inhibition was 0.03%.

Turning to `COc1ccc(-c2nn(-c3ccccc3)cc2CNC(=O)c2cccc([N+](=O)[O-])c2)cc1`, the inhibition is 8.99%.

`c1cncc(-c2ccc3ncnc(NCc4cccs4)c3c2)c1`: the inhibition was 0.82%.

`CCOC(=O)N1CCN(CCC(=O)Nc2ccc(OC(F)(F)F)cc2)CC1`: the inhibition was 18.8%.

Take `Cc1ccc(CNC(=O)NC2CCCCC2)cc1`: the inhibition was -3.64%.

For the molecule `Cc1cc2cc(CNC(=S)NC3CCCCC3)ccc2[nH]1`, the inhibition is 4.14%.

Take `Cc1ccc(N2C(=O)N(CC(=O)Nc3ccc(C)cc3Cl)C(=O)C2C)cc1` (stereo unspecified): the inhibition was -3.9%.

In the case of `Cc1ccc2cccc(N)c2n1`, the inhibition is 1.54%.

With `Cc1ccc2c(C)ccc(O)c2n1`, the inhibition is -1.61%.

Take `COc1ccc(CC(=O)N2CCC3(CC2)NCCc2[nH]cnc23)cc1`: the inhibition was 2.98%.

`O=C(c1ccoc1)N1CCCC(N2CCN(c3ccc(F)cc3)CC2)C1` (stereo unspecified): the inhibition was -11.5%.

On to `COc1ccccc1N1CCN(C2CCCN(C(=O)c3cccc(-c4ccco4)c3)C2)CC1` (stereo unspecified), for which the inhibition is 2.87%.

Regarding `CCOc1ccc(C2OC(=O)Cc3cc(OC)c(OC)cc32)cc1` (stereo unspecified), the inhibition was -2.13%.

Regarding `Cc1cccc(N2CCN(S(=O)(=O)c3cn(C)cn3)CC2)c1C`, the inhibition is -3.87%.

On to `Nc1cc(Cl)ccc1Oc1ccccc1`, for which the inhibition is -2.47%.

Turning to `Nc1cc(Cl)ccc1Oc1ccc(Cl)cc1`, the inhibition was 4.14%.

With `CN(CC(=O)Nc1ccc(F)c(F)c1F)c1ncnc2sccc12`, the inhibition is 1.29%.

`O=C(CNC(=O)c1cnccn1)Nc1ccc(F)c(F)c1F`: the inhibition was -5.9%.

As for `COCCN(C(=O)/C=C/c1ccccc1)c1c(N)n(Cc2ccccc2)c(=O)[nH]c1=O`, the inhibition was -1.36%.

As to `O=CC1=C(N2CCOCC2)/C(=C\c2ccccc2)CC1`, the inhibition is -3.36%.

Consider `O=C(O)c1ccc(N/N=C/C2=C(N3CCOCC3)C(=C\c3ccccc3)/CC2)cc1`, for which the inhibition is 0.66%.

For `O=C(Cc1ccccc1)NNC1CC(=O)N(c2ccc(Br)cc2)C1=O` (stereo unspecified), the inhibition was 0.86%.

As for `O=C(NNC1CC(=O)N(c2ccc(Br)cc2)C1=O)c1cccnc1` (stereo unspecified), the inhibition was 1.55%.

For the molecule `Cc1nn(C(C)C(=O)NCCCN(Cc2ccccc2)C(C)C)c(=O)c2c1sc1ccccc12` (stereo unspecified), the inhibition was -3.36%.

For `C=CCC1c2cccc(C(=O)O)c2C(=O)N1c1cccc(C)c1` (stereo unspecified), the inhibition is 0.68%.

On to `Cc1cccc(Nc2nc(-c3ccc(O)cc3O)cs2)n1`, for which the inhibition is 6.03%.

In the case of `COc1ccc(-n2ncc3c(N4CCC(C(N)=O)CC4)ncnc32)cc1`, the inhibition was 2.74%.

Consider `CCOC(=O)C1CCN(c2ncnc3c2cnn3-c2ccc(Cl)cc2)CC1`, for which the inhibition was 5.45%.

As to `O=C(c1cnn(Cc2ccccc2)c1)N1CCN(S(=O)(=O)/C=C/c2ccccc2)CC1`, the inhibition was 6.35%.

For `COCC(=O)Nc1sc2c(c1C(=O)OC)CCC(C)C2` (stereo unspecified), the inhibition is 9.87%.

As to `COC(=O)c1c(NC(=O)CN2CCOCC2)sc2c1CCC(C)C2` (stereo unspecified), the inhibition is 3.32%.

On to `COCC(=O)Nc1cccc(-c2ccc3nncn3n2)c1`, for which the inhibition was 0.62%.

As to `CCCCCc1ccc(-c2cn(CC3CCCCC3)nn2)cc1`, the inhibition was 5.3%.

For the molecule `CCn1cc(C(=O)NC(=S)Nc2ccccc2Br)cn1`, the inhibition was -4.11%.

Take `CCn1c(C)c(C)c2cc(C(=O)NC3CCCCCC3)ccc21`: the inhibition was 0.46%.

Turning to `CCn1c(C)nc2cc(C(=O)NNC(=O)Nc3cccc(Cl)c3)ccc21`, the inhibition was 2.59%.

Take `COc1ccc(-c2cc(C(=O)N/N=C/c3cccnc3)c3ccccc3n2)cc1`: the inhibition is -8.58%.

Take `CC(C)=CC(=O)N1CC[C@@H](N2CCN(c3ccccc3F)CC2)[C@H](O)C1`: the inhibition was -5.32%.

As to `COc1ccccc1/C=N/Nc1cc(C)nc2ccc(C)cc12`, the inhibition is -11.1%.

`COc1ccc(/C=N/Nc2nc(C)cc(-c3ccccc3)n2)c(OC)c1`: the inhibition is 7.29%.

As to `CC(C)Oc1cccc(OCCN2C(=O)c3ccccc3C2=O)c1`, the inhibition is 7.3%.

For the molecule `NC(=S)NNc1ccnc2cc(Cl)ccc12`, the inhibition was 41.1%.

With `NC(=S)NNC(=O)Nc1ccc(Cl)c(Cl)c1`, the inhibition is -11.5%.

For `CCOc1ccccc1N1CCN(CC(O)COCc2cccs2)CC1` (stereo unspecified), the inhibition is 7%.

On to `C=CCn1c(CCCOc2ccc(Cl)cc2Cl)nnc1SCC(=O)Nc1nccs1`, for which the inhibition is -6.64%.

Take `O=C(O)/C=C/C(=O)N1CCN(Cc2ccc3c(c2)OCO3)CC1`: the inhibition was -4.14%.

`O=C(/C=C/c1cccs1)N1CCN(Cc2ccc3c(c2)OCO3)CC1`: the inhibition was 49.9%.
